Structures are written as SMILES. A number with no mark means an inactive call. Inconclusive results are not listed. Active and inactive are the calls of the source. Unless noted, calls come from the whole dose curve; as a rule, active = well fitted curve in the direction sought with a large enough effect in the repeat runs; inconclusive = weak or mixed curves; inactive = no such curve, though single readings can be large; an effect the other way counts as inactive or inconclusive.

The nature of assay [1]: Human pregnane X receptor (PXR) small molecule agonists, qHTS cell viability counter screen (AID 1346977). Note: nearly all actives have a fitted effect of over 50% in size. Note: potency is the fitted concentration of half-maximal effect. Put shortly: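 HepG2 cells stably carrying the PXR-Luc reporter are cultured with 5% charcoal-stripped FBS and treated with compounds for 24hr. CellTiter-Fluor is added at 23hr and fluorescence is read after 1hr.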
Background: Quantitative high-throughput screening tests each substance at several concentrations.

The nature of assay [2]: Caspase-3/7 induction in HepG2 cells by small molecules, qHTS assay (AID 1346978). Note: nearly all actives have a fitted effect of over 15% in size. Put shortly:
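Wild-type HepG2 cells, 2,000/well, settled 5 hr at 37 C and 5% CO2, then compound-treated for 17 hr; caspase-3/7 activity read by luminescent Caspase-Glo 3/7 after 30 min at room temperature.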

Assay [3] in a line: Caspase-3/7 induction in CHO-K1 cells by small molecules, qHTS cell viability counter screen (AID 1346979). Note: nearly all actives have a fitted effect of over 35% in size. Note: potency is the fitted concentration of half-maximal effect. Put shortly:
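Seeding: 1,500 CHO-K1 cells/well. Rest: 5hr, 37C. Treatment: compounds in DMSO, 16hr. Read: CellTiter-Fluor, 1hr, fluorescence.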

Assay [4] can be described thus: Caspase-3/7 induction in CHO-K1 cells by small molecules, qHTS assay (AID 1346980). Note: nearly all actives have a fitted effect of over 15% in size. Put shortly: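 Wild-type CHO-K1 cells exposed to compounds for 17hr at 37 C, 5% CO2. Caspase-3/7 activity then measured by Caspase-Glo 3/7 luminescence after 30min at room temperature.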
The nature of assay [5]: Caspase-3/7 induction in HepG2 cells by small molecules, qHTS cell viability counter screen (AID 1346981). Note: series mostly up to about 92 µM; nearly all actives have a fitted effect of over 30% in size. Put shortly: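 Steps: seed 2,000 HepG2 cells per well; incubate 5 hr at 37 C; pin-add compounds in DMSO; incubate 16 hr; add CellTiter-Fluor; after 1 hr at 37 C and 5% CO2, read fluorescence.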
The target of assay [6] is Nuclear receptor subfamily 1 group I member 2 (Homo sapiens) (UniProt O75469). As to the kind of experiment: Human pregnane X receptor (PXR) small molecule agonists, qHTS assay (AID 1346982). Note: nearly all actives have a fitted effect of over 35% in size. Note: potency is the fitted concentration of half-maximal effect. Put shortly:
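Agonist mode qHTS: PXR-Luc HepG2 cells plated 5 hr before DMSO-dissolved compounds were pinned in, cultured 24 hr at 37 C, 5% CO2; ONE-Glo luminescence readout.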

Assay [7] deals with Acetylcholinesterase (Homo sapiens) (UniProt P22303). As to the kind of experiment: Acetylcholinesterase (AChE) small molecule antagonists: colormetric cell-based qHTS assay (AID 1347395; calls by dose curve; note: nearly all actives have a fitted effect of over 30% in size; note: potency is the fitted concentration of half-maximal effect). The essentials:
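Quantitative HTS in attached SH-SY5Y cells: 30 min compound exposure, then 90 min with acetylthiocholine and DTNB at 37 C; colour from thiocholine reports AChE activity.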

For assay [8] the target is unchanged. As to the kind of experiment: Acetylcholinesterase (AChE) small molecule antagonists: enzyme-based qHTS assay (AID 1347397; calls by dose curve; note: nearly all actives have a fitted effect of over 55% in size; note: potency is the fitted concentration of half-maximal effect). The settings on record: Potency: AChE enzyme activity inhibition. The essentials: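 Recombinant human AChE (50 mU/mL) preincubated with compound 30 min at room temperature; acetylthiocholine plus DTNB then added, and thiocholine formation read colorimetrically after 10 min at room temperature. DMSO served as vehicle control.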

For assay [9] the target is unchanged. As to the kind of experiment: Acetylcholinesterase (AChE) small molecule antagonists: fluorescence cell-based qHTS assay (AID 1347398; calls by dose curve; note: nearly all actives have a fitted effect of over 50% in size; note: potency is the fitted concentration of half-maximal effect). The settings on record: Potency: AChE activity. The essentials:
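SH-SY5Y cells (2000/well), attached overnight, incubated with compound 30 min at 37 C. Acetylthiocholine plus Thiolite Green then added for 40 min at room temperature. Thiocholine fluorescence (Ex/Em 490/520 nm) reports cellular AChE activity.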

Assay [10] shares this target. As to the kind of experiment: Acetylcholinesterase (AChE) small molecule antagonists: enzyme-based qHTS assay with human liver microsomes (AID 1347399; calls by dose curve; note: nearly all actives have a fitted effect of over 60% in size). The settings on record: Potency: qHTS inhibition. The essentials: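 Recombinant human AChE (50 mU/mL in the enzyme mix) and human liver microsomes (0.25 mg/mL final) were preincubated with compound and NADPH (0.25 mg/mL final) for 30 min at 37 C. Acetylthiocholine/DTNB was then added; thiocholine was read colorimetrically after 10 min at room temperature.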

Assay [11] addresses Cytochrome P450 2D6 (Homo sapiens) (UniProt P10635). As to the kind of experiment: Cytochrome P450 Family 2 Subfamily D Member 6 (CYP2D6) small molecule antagonists: luciferase reporter qHTS assay (AID 1671196). Note: nearly all actives have a fitted effect of over 50% in size. Note: potency is the fitted concentration of half-maximal effect. The essentials: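 P450-Glo format: CYP2D6 converts a proluciferin substrate to luciferin in an NADPH-driven reaction lasting 1 h at room temperature. Light output, proportional to CYP2D6 activity, reflects interference by test chemicals.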

The target of assay [12] is Cytochrome P450 2C19 (Homo sapiens) (UniProt P33261). As to the kind of experiment: Cytochrome P450 Family 2 Subfamily C Member 19 (CYP2C19) small molecule antagonists: luciferase reporter qHTS assay (AID 1671197). Note: nearly all actives have a fitted effect of over 65% in size. Note: potency is the fitted concentration of half-maximal effect. Put shortly: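 Light output is proportional to CYP2C19 activity: proluciferin substrate is converted to luciferin, then detected by a luciferin detection reagent that also stops the 1 h, 37C NADPH-driven reaction. Ketoconazole serves as positive control.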
Sequence of Cytochrome P450 2C19 (Homo sapiens) (P33261 whole entry, looked up): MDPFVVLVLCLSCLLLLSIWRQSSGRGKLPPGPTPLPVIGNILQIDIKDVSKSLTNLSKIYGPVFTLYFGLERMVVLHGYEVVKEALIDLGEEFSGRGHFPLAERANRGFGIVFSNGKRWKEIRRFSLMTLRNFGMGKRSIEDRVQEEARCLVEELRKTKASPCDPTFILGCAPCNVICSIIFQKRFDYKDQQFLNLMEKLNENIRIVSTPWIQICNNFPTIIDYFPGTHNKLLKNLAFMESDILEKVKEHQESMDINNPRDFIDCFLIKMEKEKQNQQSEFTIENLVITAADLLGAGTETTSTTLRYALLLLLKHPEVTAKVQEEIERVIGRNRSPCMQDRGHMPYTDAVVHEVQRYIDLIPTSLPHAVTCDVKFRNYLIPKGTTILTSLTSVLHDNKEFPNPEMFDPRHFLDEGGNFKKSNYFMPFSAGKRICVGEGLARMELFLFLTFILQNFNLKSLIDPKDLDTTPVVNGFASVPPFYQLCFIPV
A general note: In a reporter assay the amount or activity of a reporter protein is the signal.

For assay [13], the target named is Cytochrome P450 2C9 (Homo sapiens) (UniProt P11712). As to the kind of experiment: Cytochrome P450 Family 2 Subfamily C Member 9 (CYP2C9) small molecule antagonists: luciferase reporter qHTS assay (AID 1671198). Note: nearly all actives have a fitted effect of over 50% in size. Note: potency is the fitted concentration of half-maximal effect. The essentials: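 P450-Glo proluciferin substrate with CYP2C9 enzyme; 10 min RT preincubation, then NADPH regeneration 1 h at 37C; luciferin detection reagent 20 min RT, luminescence in relative luminescence units.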
Sequence of Cytochrome P450 2C9 (Homo sapiens) (P11712 whole entry, looked up): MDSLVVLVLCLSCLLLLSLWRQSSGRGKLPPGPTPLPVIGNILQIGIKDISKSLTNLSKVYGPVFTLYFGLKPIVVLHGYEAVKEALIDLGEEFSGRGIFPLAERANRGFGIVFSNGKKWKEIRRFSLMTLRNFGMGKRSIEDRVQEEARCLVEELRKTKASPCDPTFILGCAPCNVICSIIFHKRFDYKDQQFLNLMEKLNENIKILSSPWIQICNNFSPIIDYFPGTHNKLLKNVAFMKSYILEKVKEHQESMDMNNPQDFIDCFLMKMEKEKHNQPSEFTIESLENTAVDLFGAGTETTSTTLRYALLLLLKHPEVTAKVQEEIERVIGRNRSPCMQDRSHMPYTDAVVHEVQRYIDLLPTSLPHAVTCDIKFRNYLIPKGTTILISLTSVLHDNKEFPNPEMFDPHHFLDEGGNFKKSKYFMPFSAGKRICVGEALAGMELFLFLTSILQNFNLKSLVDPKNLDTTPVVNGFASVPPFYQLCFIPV

The target of assay [14] is Cytochrome P450 3A4 (Homo sapiens) (UniProt P08684). As to the kind of experiment: Cytochrome P450 Family 3 Subfamily A Member 4 (CYP3A4) small molecule antagonists: luciferase reporter qHTS assay (AID 1671201). Note: nearly all actives have a fitted effect of over 50% in size. Note: potency is the fitted concentration of half-maximal effect. Put shortly:
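Enzyme and proluciferin substrate are mixed with test chemicals for 10 min, then NADPH regeneration system drives turnover for 1 h at room temperature. A detection reagent halts the reaction; luminescence after 20 min gives relative activity.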

The target of assay [15] is Voltage-gated inwardly rectifying potassium channel KCNH2 (Homo sapiens) (UniProt Q12809). As to the kind of experiment: Human Ether-a-go-go-Related Gene (hERG) channel small molecule antagonists: fluorescence cell-based qHTS assay (AID 1671200). The essentials:
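First, 1000 cells per well are seeded and cultured overnight at 37 C. Next, FluxOR II dye is loaded for 1 h at room temperature, protected from light. After 10 more minutes, stimulus is added and fluorescence is read.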
For orientation: hERG is a cardiac potassium channel; its block is linked to QT prolongation.

Assay [16] addresses Cytochrome P450 1A2 (Homo sapiens) (UniProt P05177). As to the kind of experiment: Cytochrome P450 Family 1 Subfamily A Member 2 (CYP1A2) small molecule antagonists: luciferase reporter qHTS assay (AID 1671199). Note: nearly all actives have a fitted effect of over 50% in size. Note: potency is the fitted concentration of half-maximal effect. Put shortly:
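Inhibition of CYP1A2 conversion of proluciferin to luciferin, detected by luminescence. Reaction run 1 h at room temperature with NADPH regeneration after brief compound preincubation.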

Assay [17] deals with Nuclear receptor subfamily 1 group I member 2 (Rattus norvegicus) (UniProt Q9R1A7). As to the kind of experiment: Rat pregnane X receptor (rPXR) activation by small molecules, qHTS assay (AID 1346983). Note: nearly all actives have a fitted effect of over 20% in size. The settings on record: rPXR luciferase reporter cells, One-Glo luminescence, 24 h; max activation: stronger effect = higher value. The essentials: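 Cell-based rPXR activation assay: rPXR cells, 2,000 per well, rested 5hr at 37 C, then exposed to compounds in DMSO for 24 hr at 37 C. Luciferase activity read by One-Glo luminescence after 30 min at room temperature.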
% is set by controls: 0 for no effect and ±100 for the full control effect.

Sequence of Nuclear receptor subfamily 1 group I member 2 (Homo sapiens) (O75469 whole entry, looked up): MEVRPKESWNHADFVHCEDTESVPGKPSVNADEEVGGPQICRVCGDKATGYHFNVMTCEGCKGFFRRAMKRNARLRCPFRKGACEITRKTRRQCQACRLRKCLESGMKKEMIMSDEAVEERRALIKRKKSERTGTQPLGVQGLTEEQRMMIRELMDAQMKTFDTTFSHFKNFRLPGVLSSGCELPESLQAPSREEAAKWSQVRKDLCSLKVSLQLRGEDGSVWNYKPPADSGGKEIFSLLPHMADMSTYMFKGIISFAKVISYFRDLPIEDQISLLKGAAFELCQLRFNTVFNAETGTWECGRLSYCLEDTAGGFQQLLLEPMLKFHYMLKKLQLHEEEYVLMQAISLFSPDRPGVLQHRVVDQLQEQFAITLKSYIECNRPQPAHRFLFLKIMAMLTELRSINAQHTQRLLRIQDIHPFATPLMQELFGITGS
Sequence of Voltage-gated inwardly rectifying potassium channel KCNH2 (Homo sapiens) (Q12809 whole entry, looked up): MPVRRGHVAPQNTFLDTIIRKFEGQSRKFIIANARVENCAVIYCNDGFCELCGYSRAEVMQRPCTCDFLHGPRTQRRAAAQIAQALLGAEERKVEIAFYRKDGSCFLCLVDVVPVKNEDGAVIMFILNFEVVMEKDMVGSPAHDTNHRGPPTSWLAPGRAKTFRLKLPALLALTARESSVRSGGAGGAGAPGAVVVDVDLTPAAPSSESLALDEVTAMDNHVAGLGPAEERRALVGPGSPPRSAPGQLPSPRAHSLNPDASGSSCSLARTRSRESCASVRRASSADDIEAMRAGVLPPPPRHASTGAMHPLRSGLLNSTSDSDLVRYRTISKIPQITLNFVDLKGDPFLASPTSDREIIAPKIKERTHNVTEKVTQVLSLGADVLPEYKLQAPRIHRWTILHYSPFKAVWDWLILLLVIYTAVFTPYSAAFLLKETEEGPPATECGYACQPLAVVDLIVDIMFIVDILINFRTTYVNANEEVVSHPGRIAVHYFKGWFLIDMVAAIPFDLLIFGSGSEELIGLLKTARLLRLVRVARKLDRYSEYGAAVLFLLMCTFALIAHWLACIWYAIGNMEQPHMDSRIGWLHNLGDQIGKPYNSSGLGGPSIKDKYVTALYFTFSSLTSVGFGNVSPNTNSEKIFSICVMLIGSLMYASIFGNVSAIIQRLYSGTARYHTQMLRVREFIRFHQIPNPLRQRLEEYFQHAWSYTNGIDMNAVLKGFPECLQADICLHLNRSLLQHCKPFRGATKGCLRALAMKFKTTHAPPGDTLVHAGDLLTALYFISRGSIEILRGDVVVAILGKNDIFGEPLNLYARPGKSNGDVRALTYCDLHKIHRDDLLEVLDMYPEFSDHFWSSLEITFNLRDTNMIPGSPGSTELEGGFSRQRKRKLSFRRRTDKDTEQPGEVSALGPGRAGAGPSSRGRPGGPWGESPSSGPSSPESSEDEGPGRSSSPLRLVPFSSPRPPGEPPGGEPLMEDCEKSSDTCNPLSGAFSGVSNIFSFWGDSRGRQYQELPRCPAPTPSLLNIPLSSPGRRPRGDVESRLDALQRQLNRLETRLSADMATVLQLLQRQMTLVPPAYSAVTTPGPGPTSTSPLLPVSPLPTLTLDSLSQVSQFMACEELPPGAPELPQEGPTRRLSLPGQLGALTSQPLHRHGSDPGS
Sequence of Acetylcholinesterase (Homo sapiens) (P22303 whole entry, looked up): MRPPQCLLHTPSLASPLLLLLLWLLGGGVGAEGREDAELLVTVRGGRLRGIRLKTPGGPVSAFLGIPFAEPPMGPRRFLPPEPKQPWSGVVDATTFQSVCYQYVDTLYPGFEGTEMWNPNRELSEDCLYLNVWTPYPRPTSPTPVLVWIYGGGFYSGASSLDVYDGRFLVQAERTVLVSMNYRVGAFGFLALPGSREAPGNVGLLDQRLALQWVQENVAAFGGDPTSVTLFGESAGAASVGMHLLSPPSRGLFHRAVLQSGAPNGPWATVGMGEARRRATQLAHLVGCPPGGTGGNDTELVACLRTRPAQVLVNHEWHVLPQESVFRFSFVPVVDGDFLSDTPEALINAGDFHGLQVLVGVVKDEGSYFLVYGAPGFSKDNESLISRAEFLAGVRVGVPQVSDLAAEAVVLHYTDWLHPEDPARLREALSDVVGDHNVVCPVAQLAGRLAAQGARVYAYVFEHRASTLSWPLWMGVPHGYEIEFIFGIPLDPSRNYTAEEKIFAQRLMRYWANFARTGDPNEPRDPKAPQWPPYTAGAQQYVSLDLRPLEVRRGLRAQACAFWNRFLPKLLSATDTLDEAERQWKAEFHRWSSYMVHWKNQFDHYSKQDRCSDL
Sequence of Cytochrome P450 3A4 (Homo sapiens) (P08684 whole entry, looked up): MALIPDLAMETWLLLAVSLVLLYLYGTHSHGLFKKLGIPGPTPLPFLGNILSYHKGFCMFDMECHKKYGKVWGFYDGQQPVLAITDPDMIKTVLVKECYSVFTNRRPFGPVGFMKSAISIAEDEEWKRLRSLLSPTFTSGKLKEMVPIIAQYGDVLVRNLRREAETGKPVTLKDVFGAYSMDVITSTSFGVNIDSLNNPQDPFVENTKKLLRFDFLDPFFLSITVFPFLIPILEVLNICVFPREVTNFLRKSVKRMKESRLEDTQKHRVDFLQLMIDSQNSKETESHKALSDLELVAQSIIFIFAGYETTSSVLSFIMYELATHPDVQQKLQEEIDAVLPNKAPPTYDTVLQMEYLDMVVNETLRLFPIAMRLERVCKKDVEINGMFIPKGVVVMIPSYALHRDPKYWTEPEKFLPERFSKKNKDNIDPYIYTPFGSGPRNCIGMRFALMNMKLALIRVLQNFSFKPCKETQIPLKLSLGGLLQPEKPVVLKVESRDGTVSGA
Sequence of Cytochrome P450 2D6 (Homo sapiens) (P10635 whole entry, looked up): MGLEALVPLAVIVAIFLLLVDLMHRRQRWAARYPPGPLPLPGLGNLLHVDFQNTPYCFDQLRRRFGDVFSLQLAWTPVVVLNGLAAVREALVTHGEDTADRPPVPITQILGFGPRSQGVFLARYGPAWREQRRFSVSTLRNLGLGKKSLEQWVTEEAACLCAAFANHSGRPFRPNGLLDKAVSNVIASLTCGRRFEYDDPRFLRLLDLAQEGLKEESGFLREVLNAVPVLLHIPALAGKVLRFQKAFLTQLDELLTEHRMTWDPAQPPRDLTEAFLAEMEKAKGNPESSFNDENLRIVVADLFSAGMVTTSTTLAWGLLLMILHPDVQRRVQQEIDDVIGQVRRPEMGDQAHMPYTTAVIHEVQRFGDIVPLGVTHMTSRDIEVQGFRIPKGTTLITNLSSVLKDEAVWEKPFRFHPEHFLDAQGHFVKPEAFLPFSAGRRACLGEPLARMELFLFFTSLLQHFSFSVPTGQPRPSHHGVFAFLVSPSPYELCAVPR
Sequence of Cytochrome P450 1A2 (Homo sapiens) (P05177 whole entry, looked up): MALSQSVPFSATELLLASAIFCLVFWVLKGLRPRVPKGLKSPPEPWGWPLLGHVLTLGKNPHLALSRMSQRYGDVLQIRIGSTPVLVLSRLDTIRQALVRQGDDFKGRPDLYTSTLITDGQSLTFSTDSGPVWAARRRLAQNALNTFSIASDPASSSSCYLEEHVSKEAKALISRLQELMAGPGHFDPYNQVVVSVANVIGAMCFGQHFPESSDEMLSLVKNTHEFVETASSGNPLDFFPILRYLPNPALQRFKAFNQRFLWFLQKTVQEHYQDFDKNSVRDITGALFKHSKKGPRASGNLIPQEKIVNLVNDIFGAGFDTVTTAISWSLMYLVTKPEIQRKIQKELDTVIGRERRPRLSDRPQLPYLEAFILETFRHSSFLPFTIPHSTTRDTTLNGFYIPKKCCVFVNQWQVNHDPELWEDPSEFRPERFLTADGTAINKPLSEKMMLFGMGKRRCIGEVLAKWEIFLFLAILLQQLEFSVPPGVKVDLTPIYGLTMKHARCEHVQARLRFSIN

`O=[N+]([O-])c1ccc(CCl)cc1`: the Potency entry in assay [1], in assay [2], in assay [3], in assay [4], in assay [5] and in assay [6] was “inactive” in each case. For the same compound, the Potency entry in [7], in [8], in assay [9], in assay [10], in [11] and in [12] was “inactive” in each case. The Potency entry in [13] and in assay [14] was “inactive” each time.

`COc1nc(C)nc(NC(=O)NS(=O)(=O)c2ccccc2Cl)n1`: the Potency entry in [1], in assay [2], in assay [3], in assay [4], in assay [5] and in [6] was “inactive” each time. Further, the Potency result in assay [7], in assay [8], in assay [9], in assay [10], in assay [11] and in [12] was “inactive” in each case. Also, the Potency entry in assay [13] and in assay [15] was “inactive” throughout.

Consider `[O-][Cl+3]([O-])([O-])O`, for which the Potency entry in [1], in assay [2], in assay [3], in assay [4], in assay [6] and in assay [7] was “inactive” throughout. The Potency entry in [8], in assay [9], in [10], in assay [11], in assay [12] and in assay [13] was “inactive” in each case. In addition, the Potency result in assay [16] and in assay [15] was “inactive” throughout.

With `CN(C)c1ccc(N)cc1`, the Potency in assay [1] was 42.2 µM (active); in assay [3] it was 42.2 µM (active); in [6] it was 8.42 µM (active); in [7], 12.3 µM (active); in [8], 61.8 µM (active); in assay [9], 11 µM (active). For the same compound, the Potency is 24.6 µM (active) in assay [11], 7.78 µM (active) in assay [12], 31 µM (active) in [13] and 12.3 µM (active) in assay [16]. The Potency result in [2], in assay [4] and in assay [10] was “inactive” throughout.

As to `CCNS(=O)(=O)C(F)(F)C(F)(F)C(F)(F)C(F)(F)C(F)(F)C(F)(F)C(F)(F)C(F)(F)F`, the Potency result in assay [1], in assay [2], in assay [3], in assay [4], in [5] and in [6] was “inactive” each time. Further, the Potency result in [8], in [9], in assay [10], in [16], in assay [15] and in assay [14] was “inactive” each time. For the same compound, in [13], the Potency is 1.52 µM (active).

On to `CC(C)c1c(CN(C)C(C)Cc2ccccc2)n(C)n(-c2ccccc2)c1=O` (stereo not drawn), for which the Potency entry in [1], in assay [2], in [3], in [4], in [5] and in [8] was “inactive” each time. In addition, the Potency result in assay [9], in assay [10] and in assay [15] was “inactive” in each case. Besides, the max activation in assay [17] is 8.57%. Moreover, the results for the Potency in assay [12], in [13] and in [14] were 6.92 µM (active), 4.36 µM (active) and 1.74 µM (active), respectively.

For `CCOP(=S)(OCC)Oc1cc(C)nc(N(CC)CC)n1`, the Potency result in assay [1], in assay [2], in [3], in assay [4], in assay [5] and in assay [8] was “inactive” each time. The Potency result in assay [10] and in assay [15] was “inactive” in each case. Moreover, the Potency in assay [6] was 17.2 µM (active); in [11], 50.2 µM (active); in [12], 0.399 µM (active); in assay [13] it was 11.2 µM (active); in assay [16], 3.56 µM (active); in [14], 0.633 µM (active).

As for `N#CSCc1ccccc1`, the Potency result in [1], in assay [2], in assay [3], in assay [4], in assay [5] and in assay [7] was “inactive” in each case. Further, the Potency entry in assay [8], in assay [10] and in assay [15] was “inactive” in each case. Besides, the Potency was 43.5 µM (active) in [6], 45 µM (active) in assay [11], 71.3 µM (active) in assay [12] and 80 µM (active) in [16].
